D1 mod: allosteric modulators of human D1 dopamine receptor; P21728; HEK293 D1, CRE-luciferase, dopamine EC30 potentiation; actives deviate in either direction; B-score at 10 µM; 58,000 tested, 5.9% active; AID 641;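 active = luminescence count or its row- and column-corrected plate score outside the 99.7% band of the plate's sample wells, on either side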
Target sequence (P21728 whole entry, looked up): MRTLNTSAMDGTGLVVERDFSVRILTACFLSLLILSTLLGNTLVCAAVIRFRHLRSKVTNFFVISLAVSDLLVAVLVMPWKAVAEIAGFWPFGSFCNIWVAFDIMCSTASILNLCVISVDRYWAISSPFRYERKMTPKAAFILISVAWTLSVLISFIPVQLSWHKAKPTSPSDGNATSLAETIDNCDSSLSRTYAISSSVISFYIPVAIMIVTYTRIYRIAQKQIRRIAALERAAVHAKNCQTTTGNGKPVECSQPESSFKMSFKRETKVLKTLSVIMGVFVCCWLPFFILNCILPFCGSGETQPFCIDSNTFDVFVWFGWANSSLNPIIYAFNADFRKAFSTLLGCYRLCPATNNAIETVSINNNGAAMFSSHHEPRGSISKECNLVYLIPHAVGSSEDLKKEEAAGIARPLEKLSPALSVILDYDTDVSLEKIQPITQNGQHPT
M1 ag: activates the M1 muscarinic receptor; CHO-M1 cells, Fluo-4 calcium fluorescence, agonist mode; hits give high values; B-score at 10 µM; 64,000 tested, 3% active;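 active = fluorescence rise, raw or as B-score row- and column-corrected plate score, outside the 99.7% band of its plate's samples, either direction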
Htt clearance: compounds clearing mutant huntingtin protein; inhibition, % at 1.5 µM; AID 853; HeLa Exon1htt(103Q)mCFP, aggregate imaging; zero = plate's median compound well; 47,000 tested, 0.42% active;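 active = inhibition of aggregate fluorescence above about 70%, also judged a hit by eye on the cell image, limit read from the data, passing the limit was not always enough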;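 note: cells exposed to compound for three days before fixation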
M1 antagonist: blocks the rat M1 muscarinic receptor response to acetylcholine | P08482 | CHO-M1 cells, Fluo-4 calcium, ACh EC80 antagonist mode; hits give low values | B-score at 10 µM | 64,000 tested, 3.4% active;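 active = calcium fluorescence response, raw or row-and-column corrected B-score, differing from the plate sample mean either way at a set confidence level, mostly lower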
D1 mod confirm: confirmation of human D1 dopamine receptor allosteric modulators | shares compounds with D1 mod | HEK293 D1 CRE-luciferase, dopamine EC30 potentiation; hits give high values | luminescence at 10 µM | 2,200 tested, 88% active | AID 642;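 active = luminescence in either of two replicates above the same-plate mean plus 3 SD of the low-dose dopamine control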
D1 no dopamine: D1 (human) signaling in absence of dopamine; 1,900 tested, 0.8% active; AID 646; luminescence at 10 µM; shares compounds with D1 mod; HEK293 D1 CRE-luciferase, luminescence, no dopamine; hits give high values; in the data active = luminescence above about 3900
Isoprot counter: counter-screen for D1 modulators: isoproterenol response in HEK293 cells. shares compounds with D1 mod. HEK293 D1 CRE-luciferase, isoproterenol EC30 counter-screen; hits give high values. luminescence at 10 µM. 2,200 tested, 63% active. AID 647;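 active = luminescence in either replicate above plate mean of wells with a partly effective reference agonist dose plus 3 SD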;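 note: isoproterenol raises cAMP through native beta-adrenoceptor Gs so signal bypasses D1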
Of the large screens only hits and unclear results are named; the others gave an inactive call (follow-up assays come after a bar, where shown). Shown are actives, neighbours in structure and some others; about 9.1% of the full set was active somewhere.

Cc1ccc(CS(=O)(=O)CCC(=O)N2CCOCC2)cc1	none
O=C(CSc1nnc(CNc2ccccc2)o1)c1ccc2c(c1)OCCO2	none (no result: Htt clearance)
COc1ccc(-c2nnc(SCC(=O)Nc3ncc(C)s3)n2-c2ccccc2)cc1OC	D1 mod 3.6 (no result: Htt clearance) | D1 mod confirm 11512 | D1 no dopamine inactive | Isoprot counter 3604
COCC(=O)Nc1nnc(Cc2ccc(OC)c(OC)c2)s1	D1 mod 9.8 (no result: Htt clearance) | D1 mod confirm 19508 | D1 no dopamine inactive | Isoprot counter 3784
CCOC(=O)c1cccc(NC(=O)CN(c2ccc(C)cc2)S(=O)(=O)c2c(C)n[nH]c2C)c1	none (no result: Htt clearance)
CC1CCc2nc3ccc(S(=O)(=O)N4CCC(C(=O)NC5CCCC5)CC4)cc3c(C(=O)O)c2C1 (configuration not stated)	none (no result: D1 mod)
CCc1c(C)nc2ncnn2c1NCCc1ccc(OC)c(OC)c1	none (no result: Htt clearance)
CS(=O)(=O)N(CC(=O)NCc1cccnc1)Cc1ccc(Cl)cc1	none (no result: Htt clearance)
COc1cccc(-n2c(SCC#N)nnc2-c2cnccn2)c1	none (no result: Htt clearance)
CCOc1ccc(S(=O)(=O)NCc2ccc(F)cc2)c2cccnc12	D1 mod 10 | D1 mod confirm 10944 | Isoprot counter 2940
COc1nc(NCCc2ccc(OC)c(OC)c2)nc(OC)n1	none (no result: Htt clearance)
COc1ccc(C2=Nn3c(nnc3-c3ccccc3)SC2)cc1OC	D1 mod 29 (no result: Htt clearance) | D1 mod confirm 21404 | Isoprot counter 6152
CCCn1c(=O)c2c(c3ccccc31)OCC(=O)N2	none (no result: Htt clearance)
Cc1cc(C)n(-c2nc(NCc3cccnc3)c3c4c(sc3n2)COC(C)(C)C4)n1	D1 mod 3 | D1 mod confirm 14976 | D1 no dopamine inactive | Isoprot counter 5200
N#C/C(C(=O)Oc1ccccc1)=C1/Nc2ccccc2-c2ccccc21	none (no result: D1 mod, M1 ag, M1 antagonist)
CCNC(=O)c1cc2c(=O)n3cccc(C)c3nc2n(CCc2ccccc2)c1=N	none (no result: Htt clearance)
N#Cc1nc(-c2ccc(F)cc2)oc1NCc1cccc2c1OCO2	none (no result: Htt clearance)
CCOC(=O)CSc1nc2c(sc(=S)n2Cc2ccco2)c(=O)n1-c1ccccc1	D1 mod 4.5 (no result: Htt clearance) | D1 mod confirm 8252 | D1 no dopamine inactive | Isoprot counter inactive
O=C(Nc1nc2n(n1)C(c1ccc(Cl)cc1)CC(c1ccc(Cl)cc1)N2)c1ccco1 (configuration not stated)	none
CCCCCn1c(SC(C)C(C)=O)nc2c1c(=O)[nH]c(=O)n2C (configuration not stated)	D1 mod 8 (no result: Htt clearance) | D1 mod confirm 20968 | D1 no dopamine inactive | Isoprot counter 5320
CC1Cc2ccccc2N1C(=O)Cn1c(=O)oc2cc(S(=O)(=O)N3CCCCC3)ccc21 (configuration not stated)	none
CCOc1cc(C2CC(=O)NC(SCC)=C2C#N)ccc1O (configuration not stated)	D1 mod 4.52, Htt clearance inconclusive | D1 mod confirm 6316 | D1 no dopamine inactive | Isoprot counter inactive
CCOC(=O)c1c(C)nc2ncccn12	none (no result: Htt clearance)
Cc1cc(S(=O)(=O)N2CCC(NC(=O)C34CC5CC(CC(C5)C3)C4)CC2)ccc1-n1cnnn1	none (no result: Htt clearance)
CSc1nnc2c3cc(C)ccc3n(Cc3ccccc3)c2n1	D1 mod 8.9 (no result: Htt clearance) | D1 mod confirm 14436 | D1 no dopamine inactive | Isoprot counter 5544
Cn1ccnc1SCC(=O)Nc1ccccc1	none (no result: D1 mod, M1 ag, M1 antagonist)
Cc1ccc(CS(=O)(=O)CCC(=O)NCc2ccc3c(c2)OCO3)cc1	none
N#CCSc1ncccc1-c1nc2ccccc2[nH]1	none (no result: D1 mod, M1 ag, M1 antagonist)
O=C(c1cc(-c2ccc(Cl)cc2)on1)N1CCOCC1	none
CCCCn1cc(C(C)(C)C)c(C#N)c1NC(C)=O	D1 mod 6 (no result: Htt clearance) | D1 mod confirm 9748 | D1 no dopamine inactive | Isoprot counter 3100
Cc1cc(NC(=O)COc2nnc(-c3ccccc3)c3ccccc23)no1	D1 mod 5.5 (no result: Htt clearance) | D1 mod confirm 6684 | D1 no dopamine inactive | Isoprot counter inactive
N#CCSc1ncnc2sc3c(c12)CCC3	D1 mod 4.9 (no result: Htt clearance) | D1 mod confirm 12888 | D1 no dopamine inactive | Isoprot counter inactive
CCOc1ccccc1C1CC(=O)NC2=C1C(=O)CC(C)(C)C2 (configuration not stated)	D1 mod 3.3 (no result: Htt clearance) | D1 mod confirm inactive | D1 no dopamine inactive | Isoprot counter inactive
COc1nc(NCCC2=CCCCC2)nc(OC)n1	D1 mod 7.2 | D1 mod confirm 8312 | D1 no dopamine inactive | Isoprot counter 2828
COc1ccccc1-c1nnc2sc(-c3cc4ccccc4o3)nn12	D1 mod 3.88 (no result: Htt clearance) | D1 mod confirm 10596 | D1 no dopamine inactive | Isoprot counter 4336
CCOC(=O)C(=O)Nc1nnc(CCc2ccccc2)s1	none (no result: D1 mod, M1 ag, M1 antagonist)
COc1ccccc1OCc1nnc(SCC(=O)c2cc(Cl)ccc2OC)o1	none
CCOc1ccc(S(=O)(=O)N(CC(=O)N/N=C/c2cccs2)c2ccc(C)cc2)cc1	none (no result: D1 mod, M1 ag, M1 antagonist)
Cc1cc(C)cc(Nc2ncc3c(n2)CC(c2ccco2)CC3=O)c1 (configuration not stated)	D1 mod 4.7 (no result: Htt clearance) | D1 mod confirm 7924 | D1 no dopamine inactive | Isoprot counter 3048
O=c1[nH]c(C2CCCN(S(=O)(=O)c3ccccc3)C2)nc2c1nnn2Cc1ccccc1 (configuration not stated)	D1 mod 4.2 | D1 mod confirm 10532 | Isoprot counter 3344
O=C(Oc1ccc(OC(=O)c2ccncc2)cc1)c1ccncc1	none (no result: Htt clearance)
COc1cc2c(cc1OC)-c1cc(NCc3ccccn3)nc(=O)n1CC2	D1 mod 5.2 | D1 mod confirm 10588 | D1 no dopamine inactive | Isoprot counter 4284
COc1ccc(C(=O)COC(=O)CCN=C2NS(=O)(=O)c3ccccc32)cc1OC	D1 mod 4.6 | D1 mod confirm 13264 | D1 no dopamine inactive | Isoprot counter 3656
CCC(=O)N1CCc2cc(S(=O)(=O)N3CCN(c4ccccn4)CC3)ccc21	D1 mod 2.7 (no result: Htt clearance) | D1 mod confirm 13196 | D1 no dopamine inactive | Isoprot counter 3696
CN(Cc1ccccc1)c1nc2c(c(=O)[nH]c(=O)n2C)n1CCOc1ccccc1	D1 mod 6.8 | D1 mod confirm 12188 | D1 no dopamine inactive | Isoprot counter 4732
O=C(CCSc1nnc2scc(-c3ccccc3)n12)NCc1ccc2c(c1)OCO2	D1 mod 7.33 | D1 mod confirm 11856 | D1 no dopamine inactive | Isoprot counter 5108
O=C(c1ccncc1)N1CCN(C(=O)c2cccc3ccccc23)CC1	none (no result: Htt clearance)
Cc1c(C(=O)NCc2ccccc2)oc2ccc(S(=O)(=O)N3CCCC3)cc12	D1 mod 11 | D1 mod confirm 21124 | D1 no dopamine inactive | Isoprot counter 6456
CC(C)CCn1c(Sc2nc3ccccc3s2)nc2c1c(=O)[nH]c(=O)n2C	D1 mod 21 (no result: Htt clearance) | D1 mod confirm 19816 | D1 no dopamine inactive | Isoprot counter 7068
CCCCC(CC)CNC(=O)c1cccs1 (configuration not stated)	none
CC(C)c1cc(N2CCN(C(=O)c3ccco3)CC2)n2c(nc3ccccc32)c1C#N	D1 mod 6 (no result: Htt clearance) | D1 mod confirm 8868 | Isoprot counter 3008

Screening results deposited in PubChem by several laboratories.
